{"source": "ChEMBL document CHEMBL3433997", "about": "“St. Jude Leishmania screening dataset” (2016)", "format_in_all_cases": "functional", "key": {"[1]": {"target": "Solute carrier family 2, facilitated glucose transporter member 1 (Homo sapiens) (UniProt P11166)", "sequence (P11166 whole entry)": "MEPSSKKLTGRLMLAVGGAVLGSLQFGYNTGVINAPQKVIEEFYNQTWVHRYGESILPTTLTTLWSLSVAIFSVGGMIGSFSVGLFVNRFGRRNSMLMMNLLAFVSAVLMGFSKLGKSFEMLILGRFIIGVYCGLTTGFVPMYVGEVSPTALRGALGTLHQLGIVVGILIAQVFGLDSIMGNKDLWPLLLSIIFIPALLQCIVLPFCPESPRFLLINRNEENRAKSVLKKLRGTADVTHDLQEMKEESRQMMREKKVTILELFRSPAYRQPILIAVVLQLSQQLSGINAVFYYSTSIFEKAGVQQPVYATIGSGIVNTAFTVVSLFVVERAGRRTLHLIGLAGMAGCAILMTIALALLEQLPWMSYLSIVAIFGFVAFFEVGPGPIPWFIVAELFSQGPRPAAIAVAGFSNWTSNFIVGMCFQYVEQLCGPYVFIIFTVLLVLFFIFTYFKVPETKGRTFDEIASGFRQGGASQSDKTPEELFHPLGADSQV", "experiment": "ST_JUDE_LEISH: Cytotoxicity at 2uM final concentration against transgenic Leishmania Mexicana promastigotes LmGLUT1 that are glucose transport deficient and complemented with the human glucose transporter GLUT1. Activity is measured by DNA content using SYBR green in vitro"}, "[2]": {"target": "Hexose transporter 1 (Plasmodium falciparum) (UniProt O97467)", "experiment": "ST_JUDE_LEISH: Cytotoxicity at 2uM final concentration against transgenic Leishmania Mexicana promastigotes LmPfHT that are glucose transport deficient and complemented with the Plasmodium falciparum hexose transporter. Activity is measured by DNA content using SYBR green in vitro"}, "[3]": {"target": "Glucose transporter (Leishmania mexicana) (UniProt O61059)", "experiment": "ST_JUDE_LEISH: Cytotoxicity at 2uM final concentration against transgenic Leishmania Mexicana promastigotes LmGT2 that are glucose transport deficient and complemented with the L. Mexicana glucose transporter 2. Activity is measured by DNA content using SYBR green in vitro"}}}
{"smiles": "CN(CCCNc1ccc(C(=O)Nc2ccc(C(F)(F)F)cc2)cc1[N+](=O)[O-])Cc1ccccc1", "values": [{"measurement": "inhibition", "setting": "[1]", "result": 1.17, "unit": "%"}, {"measurement": "inhibition", "setting": "[2]", "result": -0.19, "unit": "%"}, {"measurement": "inhibition", "setting": "[3]", "result": -3.45, "unit": "%"}]}
{"smiles": "C=CCc1cc(Cc2cnc(N)nc2N)c2ccc(C)nc2c1O", "values": [{"measurement": "inhibition", "setting": "[1]", "result": 2.17, "unit": "%"}, {"measurement": "inhibition", "setting": "[2]", "result": 1.88, "unit": "%"}, {"measurement": "inhibition", "setting": "[3]", "result": 0.24, "unit": "%"}]}
{"smiles": "CCCCNc1ccc(C(=O)NC2CCN(C[C@H](O)c3ccnc4ccc(OC)cc34)CC2)cc1", "values": [{"measurement": "inhibition", "setting": "[1]", "result": 9.46, "unit": "%"}, {"measurement": "inhibition", "setting": "[2]", "result": 11.8, "unit": "%"}, {"measurement": "inhibition", "setting": "[3]", "result": 3.39, "unit": "%"}]}
{"smiles": "COc1ccc(OC)c2c1CCN(CCN1CCC(C(=O)Nc3ccc(C(=O)Nc4ccc(Cl)cc4)cc3)CC1)C2", "values": [{"measurement": "inhibition", "setting": "[1]", "result": 1.55, "unit": "%"}, {"measurement": "inhibition", "setting": "[2]", "result": 0.47, "unit": "%"}, {"measurement": "inhibition", "setting": "[3]", "result": 0.22, "unit": "%"}]}
{"smiles": "CN1CCN(CC(=O)Nc2cccc(-c3ccc(-c4nc5cc(C(F)(F)F)ccc5[nH]4)s3)c2)CC1", "values": [{"measurement": "inhibition", "setting": "[1]", "result": 1.78, "unit": "%"}, {"measurement": "inhibition", "setting": "[2]", "result": 2.7, "unit": "%"}, {"measurement": "inhibition", "setting": "[3]", "result": 4.37, "unit": "%"}]}
{"smiles": "COc1ccc2nc3cc(Cl)ccc3c(Nc3ccc(O)c(CN4CC5CCC(CC5)C4)c3)c2c1", "values": [{"measurement": "inhibition", "setting": "[1]", "result": 4.99, "unit": "%"}, {"measurement": "inhibition", "setting": "[2]", "result": 4.24, "unit": "%"}, {"measurement": "inhibition", "setting": "[3]", "result": 3.82, "unit": "%"}]}
{"smiles": "Cn1cc(-c2ccnc3[nH]c(-c4cccc(CNC5CCC(O)CC5)c4)cc23)cn1", "note": "(stereo not drawn)", "values": [{"measurement": "inhibition", "setting": "[1]", "result": 0.39, "unit": "%"}, {"measurement": "inhibition", "setting": "[2]", "result": 1.89, "unit": "%"}, {"measurement": "inhibition", "setting": "[3]", "result": 3.37, "unit": "%"}]}
{"smiles": "CN1CCc2cc(O)c(NS(=O)(=O)c3ccc(-c4ccc(Cl)cc4)cc3)cc2CC1", "values": [{"measurement": "inhibition", "setting": "[1]", "result": 12.4, "unit": "%"}, {"measurement": "inhibition", "setting": "[2]", "result": 9.38, "unit": "%"}, {"measurement": "inhibition", "setting": "[3]", "result": 9.99, "unit": "%"}]}
{"smiles": "CS(=O)(=O)c1cccc(-c2cnc3[nH]cc(-c4ccc(CCC(=O)O)cc4)c3c2)c1", "values": [{"measurement": "inhibition", "setting": "[1]", "result": 0.77, "unit": "%"}, {"measurement": "inhibition", "setting": "[2]", "result": 1.38, "unit": "%"}, {"measurement": "inhibition", "setting": "[3]", "result": 0.31, "unit": "%"}]}
{"smiles": "CC(C)C[C@H](NC(=O)c1ccc(OCCN2CCOCC2)cc1)C(=O)N[C@H](/C=N/NC(=O)c1ccccc1)CCc1ccccc1", "values": [{"measurement": "inhibition", "setting": "[1]", "result": 3.15, "unit": "%"}, {"measurement": "inhibition", "setting": "[2]", "result": 5.83, "unit": "%"}, {"measurement": "inhibition", "setting": "[3]", "result": 2.03, "unit": "%"}]}
{"smiles": "COc1ccc2nccc([C@@H](O)CN3CCC(NCCOc4cc(C(F)(F)F)ccc4F)CC3)c2c1", "values": [{"measurement": "inhibition", "setting": "[1]", "result": 21.5, "unit": "%"}, {"measurement": "inhibition", "setting": "[2]", "result": 33.3, "unit": "%"}, {"measurement": "inhibition", "setting": "[3]", "result": 14.4, "unit": "%"}]}
